A selection: hits, their analogues and other compounds. The true share with any hit is near 2.1%.
D2 PAM-1: positive allosteric modulators of human D2 dopamine receptor; P14416; DiscoveRx D2 beta-arrestin cells, luminescence, 90 min; 100% = 57 uM dopamine signal; potentiation, % (no concentration beside the values); actives 0.23% (n = 360,000); AID 624464; in the data active = potentiation above about 50%; inconclusive = mostly about 30% to 49%
Target sequence (P14416 whole entry, looked up): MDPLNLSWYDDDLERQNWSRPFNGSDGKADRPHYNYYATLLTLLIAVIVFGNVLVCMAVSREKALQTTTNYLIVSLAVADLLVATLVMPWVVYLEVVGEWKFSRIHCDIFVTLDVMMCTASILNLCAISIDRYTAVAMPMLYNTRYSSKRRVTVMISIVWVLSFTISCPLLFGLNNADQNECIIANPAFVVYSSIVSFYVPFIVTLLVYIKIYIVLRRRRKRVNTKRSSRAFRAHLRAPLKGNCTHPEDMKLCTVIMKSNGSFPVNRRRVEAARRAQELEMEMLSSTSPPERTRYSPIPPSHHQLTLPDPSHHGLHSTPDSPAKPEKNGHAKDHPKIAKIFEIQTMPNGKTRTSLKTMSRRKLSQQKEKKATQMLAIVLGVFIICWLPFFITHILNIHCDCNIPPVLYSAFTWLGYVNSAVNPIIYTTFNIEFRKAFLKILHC
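PathHunter beta-arrestin assay in DiscoveRx D2 cells. Compounds were added with an EC20 of dopamine (50 nM final) for 90 min at 37 deg C. Luminescence was read 1 h after detection reagent, with 57 uM dopamine as the EC100 control.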
LDHA inh: LDHA (human) enzyme inhibition; actives 0.15% (n = 480,000); activity change, % (values are at about 110 or 230 µM); AID 1347041; purified LDHA, NADH/diaphorase-resazurin fluorescence; active compounds read low; P00338; in the data active = activity change below about -30%; inconclusive = mostly about -25% to -30%;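 also: plate controls were DMSO wells for no effect and wells without enzyme for full effect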
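Human LDH5 (2 nM) was incubated with 0.06 mM NADH and 0.2 mM pyruvate for 5 min at room temperature in Tris pH 7.4. Remaining NADH was coupled through diaphorase/resazurin, and resorufin fluorescence was read at 0 and 20 min.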
D2 antag: D2 dopamine receptor (human) antagonism. P14416. HEK293 TREx D2 cells, calcium flux, dopamine EC80. inhibition, % at 10 µM. actives 2% (n = 340,000); in the data active = inhibition above about 30%; inactive = below that, where a call was filed; also: 0% is about no effect
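Compounds are added to dye-loaded, induced HEK293 T-REx cells coupled to calcium release via D2; after a 3 min kinetic read an EC80 dopamine stimulus is given and fluorescence is recorded for 3 more min.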
D2 ag-1: agonists of human D2 dopamine receptor. P14416. HEK293 T-REx D2 cells, calcium flux agonist mode. activation, % at 2 µM. actives 0.53% (n = 340,000);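 active = activation over 3 SD above normal in the single-dose calcium agonist read, cut at about 30% in these data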; also: 0% is about no effect
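HEK293 Trex D2 cells, tetracycline-induced, o/n 30 C 5% CO2; no-wash Ca dye, RT 30–90 min; 10-cycle baseline, 23 nl cpd added, kinetic Ca read 180 s; agonist hits = positive Ca response.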
D2 ag-2: activates the human D2 dopamine receptor; actives 0.084% (n = 360,000); P14416; DiscoveRx PathHunter D2 beta-arrestin, luminescence, 90 min; 100% = 57 uM dopamine signal; activation, % (no concentration beside the values); AID 624465; in the data active = activation above about 40%; inconclusive = between about 15% and that limit
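DiscoveRx PathHunter D2 beta-arrestin cells (2,100/well) attached overnight, then compound-stimulated 90 min at 37 C in HBSS/10 mM HEPES/0.1% Tween-20 buffer; beta-galactosidase complementation read by luminescence after 1 h at ambient temperature. Dopamine 57 uM final (EC100) as control.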
D2 PAM-2: positively modulates the human D2 dopamine receptor allosterically. HEK293 T-REx D2, calcium flux, EC20 dopamine potentiation. potentiation, % at 10 µM. actives 0.34% (n = 340,000);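 active = potentiation over 3 SD above the plate norm, cut at about 30% in these data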; also: 0% is about no effect
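Potentiation of an EC20 dopamine calcium response is measured in a force-coupled, tetracycline-inducible Hek293 Trex D2 line. Compound-only kinetic reads over 180 s flag agonists before dopamine addition.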
Numbers without * were called inactive; ? = inconclusive; . = not tested or not shown.

SMILES	D2 PAM-1	LDHA inh	D2 antag	D2 ag-1	D2 ag-2	D2 PAM-2
CC(=O)c1cccc(NC(=S)N2CCN(c3ccccn3)CC2)c1	-8.8	-3.2	17.6	39.9*	-1.1	-6.0
CCc1ccccc1NC(=O)Nc1cn(CC(C)C)c(=O)c2ccccc12	.	19.5	.	.	.	.
Cc1cc(C)cc(NC(=O)c2c(C)nc3ccccn23)c1	11.3	-7.6	11.1	-1.3	10.8	5.2
CCCn1c(SCc2ncc(-c3cccc(Cl)c3)o2)n[nH]c1=O	.	0.2	.	.	.	.
Cc1sc2ncnc(N3CCC(C(=O)Nc4cccc(S(=O)(=O)N5CCCC5)c4)CC3)c2c1C	.	-0.4	.	.	.	.
Cc1ccc(-c2cnc(CCC(=O)Nc3ccccc3O)o2)cc1C	.	16.3	.	.	.	.
Cc1cccc(Nc2nc(N)nc(CN3CCN(c4ccccc4F)CC3)n2)c1	2.8	-1.1	.	.	5.0	.
COc1ccc(-c2noc(CCC(=O)NCCCN3CCN(c4ccccc4F)CC3)n2)cc1	-4.7	1.6	84.0*	4.7	-0.7	-15.1
Cc1cccc(C(=O)Nc2sc3c(c2C(N)=O)CCCCC3)c1	.	-5.5	.	.	.	.
O=C1c2cccc3c(N4CCCCC4)ccc(c23)C(=O)N1c1ccccn1	-4.4	-2.5	-4.6	37.3*	-2.6	-0.3
CCOc1ccc(Cl)cc1S(=O)(=O)n1cnc2ccccc21	-2.3	-8.3	-5.8	-0.1	1.5	-2.4
CCOc1ccccc1Nc1nc(-c2cc3cc(Cl)ccc3oc2=O)cs1	.	0.0	.	.	.	.
CC1CCN(Cc2c(C(=O)N/N=C/c3cccc(Cl)c3)nnn2-c2nonc2N)CC1	-12.8	-0.7	-8.0	0.2	1.0	37.5*
Cc1nc(-c2cccnc2)sc1CCNS(=O)(=O)c1ccc(Cl)s1	.	-3.8	.	.	.	.
O=C(CCl)Nc1ncc(S(=O)(=O)c2ccc([N+](=O)[O-])cc2)s1	5.8	1.5	.	.	?	.
COc1ccc(CCN2CC(C#N)=C3c4cc(OC)c(OC)cc4CCN3C2)cc1OC	-3.1	-2.1	0.1	-0.4	-0.2	11.4
Cc1cc(C(=O)Cn2c(Cl)nc3c2c(=O)n(C)c(=O)n3C)c(C)n1CC(F)(F)F	.	0.3	.	.	.	.
CC1=C(C(N)=O)C(c2cccnc2)n2nc(SCc3ccccc3Cl)nc2N1 (stereo not drawn)	0.7	-4.1	34.6*	-1.7	-0.4	-0.2
CCCCNCC1CCCO1 (stereo not drawn)	-6.5	-6.5	69.6*	0.4	-2.6	-20.6
O=C(COC(=O)c1ccc(O)cc1O)Nc1ncc(Cl)cc1Cl	8.9	4.2	31.1*	1.6	4.8	-1.2
CC1CCC2(CC1)NC(=O)N(CC(=O)Nc1sc3c(c1C(N)=O)CCC3)C2=O (stereo not drawn)	-7.9	2.7	38.5*	1.4	4.8	-1.5
CC(=O)Nc1ccc(S(=O)(=O)N2CCCN(S(=O)(=O)c3ccc(NC(C)=O)cc3)CC2)cc1	6.9	-1.3	3.1	0.1	-0.1	4.9
CCCn1c(N)c(N(CCOC)C(=O)c2ccccc2)c(=O)[nH]c1=O	-0.8	-8.0	55.4*	1.3	-0.6	-11.1
CCN(C(=O)c1cnc(N2CCN(c3ncccn3)CC2)c2ccccc12)c1cccc(Cl)c1	-13.7	-1.4	46.5*	1.0	-3.2	25.1
CCOC(=O)C1CCN(C(=S)NC2CCCC2)CC1	0.3	-3.6	34.1*	0.9	4.5	-13.6
SMILES	D2 PAM-1	LDHA inh	D2 antag	D2 ag-1	D2 ag-2	D2 PAM-2
O=c1[nH]c(CSc2nnc(N3CCCCC3)n2-c2ccccc2)nc2cc(Cl)ccc12	.	1.1	.	.	.	.
Cc1ccsc1C1NC(=O)c2ccccc2N1 (stereo not drawn)	-15.2	-2.1	-8.8	0.8	1.3	32.6*
CCOC(=O)c1ccccc1NC(=O)C1CC(=O)N(C(C)(C)C)C1 (stereo not drawn)	-1.3	-5.4	.	.	-5.6	2.1
CCN1CCN(CC(=O)Nc2c(OC)cccc2OC)CC1	-9.0	-31.1*	11.5	0.9	-4.5	1.0
Nc1c(C(=O)N2CCOCC2)sc2nc3c(cc12)CCCC3	-2.1	2.3	-8.4	-0.2	0.6	32.7*
COCCn1c(SCC(=O)Nc2ccccc2OC)nc2ccccc21	0.3	-4.0	34.6*	1.3	-4.6	10.7
Cc1cc(C(=O)COC(=O)Cn2cnc3c2c(=O)n(C)c(=O)n3C)c(C)n1C	-8.6	11.7	45.0*	0.3	-0.9	8.8
O=C(CN1C(=O)NC2(CCCCCC2)C1=O)Nc1ccc(Br)cc1Br	1.6	-3.6	37.2*	-0.1	-0.5	15.7
COc1cccc2cc(C(=O)NCc3ccc(Cl)cc3)c(=N)oc12	-2.4	-1.2	105.9*	-2.1	-3.5	10.6
CCOCC(=O)Nc1nnc(COC)s1	-8.0	-5.3	31.1*	-0.3	0.2	8.1
Cc1cccc(C)c1NS(=O)(=O)c1cccc(C(F)(F)F)c1	.	6.9	.	.	.	.
O=C(Nc1ccc(N2CCOCC2)c(Cl)c1)c1ccc2c(c1)OCCO2	-4.4	-7.6	30.5*	2.3	5.5	19.0
CCOC(=O)C1=C(C)n2c(s/c(=C3\C(=O)Nc4ccccc43)c2=O)=NC1c1ccc(OC)cc1 (stereo not drawn)	-37.0	-11.0	39.7*	-0.2	-3.0	7.8
Cn1cc(CN2CCCC(C(=O)Nc3cccc(-n4cccn4)c3)C2)cn1 (stereo not drawn)	-39.1	-2.5	20.6	-0.4	-3.5	-19.0
Cc1ccc(/C=C/c2nc3sc(C(=O)O)c(C)c3c(=O)[nH]2)cc1[N+](=O)[O-]	2.2	-7.1	32.7*	-0.2	?	-9.1
CCN1CCSc2ccc(C(=O)NCc3cccc(F)c3)cc21	-9.3	-8.6	44.2*	1.1	-6.0	-15.2
CC(=O)Nc1ccccc1/C=C/c1ccc2c(C)cc(C)c(O)c2n1	4.1	-2.5	-10.5	1.6	-4.2	-4.2
CC1CCN(CCCCOc2ccc(Br)cc2)CC1	-27.3	-15.0	19.5	0.8	-4.6	-18.8
CC(C)/C=C(/C(=O)c1ccc(Cl)cc1Cl)n1cncn1	20.6	-14.0	2.0	0.9	46.0*	5.8
NC(=O)C1CC(=O)N(c2ccc(OCc3ccc([N+](=O)[O-])cc3)cc2)C1 (stereo not drawn)	1.5	-6.3	-12.2	-0.3	8.5	3.6
Cc1ccc(-c2cc(C(=O)Nc3cc(C(=O)O)ccc3C)c3ccccc3n2)cc1	4.8	-0.6	-29.6	0.1	-2.3	31.6*
COc1ccc(OC)c(-n2nnnc2SCC(=O)Nc2ccccc2OC)c1	-1.0	-2.1	31.1*	7.6	4.0	14.0
CCc1nnc(CN2CCC(c3nc4ccccc4s3)CC2)o1	.	-36.1*	.	.	.	.
O=C(COC(=O)CC1SC(N2CCCC2)=NC1=O)Nc1ccc(Br)cc1 (stereo not drawn)	-13.5	-5.8	30.7*	-1.0	-3.7	5.9
O=c1cc(CSc2nnc(NC3CC3)s2)c2ccc(O)cc2o1	.	5.0	.	.	.	.
